# Test results as given in PubChem BioAssay (NCI).
# The panel holds about 79,000 compounds, 15% with a hit somewhere; the sample as a whole holds those more often. Unmarked numbers belong to inactive results. Activity calls are given as the source filed them. Cut-off read from the data, not from the text of the source: active = growth inhibition above about 70%; inactive = the rest.
# Columns and labels:
# [1] = NCI Yeast Anticancer Drug Screen. Data for the rad50 strain (AID 155);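 note: 0% = growth of vehicle-only cultures of the same strain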; settings: S. cerevisiae rad50 strain growth inhibition; at 50.0 µM; active compounds read high
# Outline: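 DNA repair mutant yeast, compound exposure, growth read-out; inhibition is taken relative to vehicle.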
# [2] = NCI Yeast Anticancer Drug Screen. Data for the mec2-1 strain (AID 157); settings: S. cerevisiae mec2-1 strain, at 50.0 µM, active compounds read high
# Outline: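 Vehicle-treated cultures served as reference for growth inhibition of compound-exposed mec2-1 yeast.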
# [3] = NCI Yeast Anticancer Drug Screen. Data for the sgs1 mgt1 strain (AID 161);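 note: 0% = growth of cultures given vehicle only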; settings: S. cerevisiae sgs1 mgt1 strain, at 50.0 µM, active compounds read high
# Outline: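 Test agents were incubated with a DNA-repair-mutant yeast strain. Growth was then read and compared against vehicle-treated controls.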
# [4] = NCI Yeast Anticancer Drug Screen. Data for the cln2 rad14 strain (AID 165);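 note: 0% = growth equal to vehicle treated cultures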; settings: S. cerevisiae cln2 rad14 strain, at 50.0 µM, active compounds read high
# Outline: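 Each compound was tested on cln2 rad14 yeast. Inhibition of growth was calculated against vehicle-exposed controls.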
# [5] = NCI Yeast Anticancer Drug Screen. Data for the bub3 strain (AID 167); settings: S. cerevisiae bub3 mutant strain, at 50.0 µM, active compounds read high
# Outline: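 In this screen, a yeast mutant lacking normal mitotic checkpoint function is challenged with compound. Relative growth versus vehicle gives the inhibition value.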
# [6] = NCI Yeast Anticancer Drug Screen. Data for the mlh1 rad18 strain (AID 175); settings: S. cerevisiae mlh1 rad18 strain growth inhibition; at 50.0 µM; active compounds read high
# Outline: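 Vehicle-treated cultures served as the reference for growth inhibition in a yeast strain carrying DNA damage repair alterations exposed to each compound.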
SMILES,growth inhibition [1],growth inhibition [2],growth inhibition [3],growth inhibition [4],growth inhibition [5],growth inhibition [6]
NC(Cc1ccccc1)c1cccc2c1CCCC2 (stereo unspecified),7.35%,-7.3%,-2.55%,-21.8%,24.4%,40.5%
CN(C)C(=O)c1nnsc1NN=O,32%,33.7%,-35.1%,8.35%,-14.4%,9.35%
COc1c2c(cc3c1OCO3)[C@]13C=C[C@H](OC)C[C@H]1N(C2)CC3O (stereo partly specified),17.2%,5.75%,3.6%,-0.55%,1.55%,-53.9%
O=[N+]([O-])c1ccc(-n2nc3ccc4c(no[n+]4[O-])c3n2)cc1,-21.6%,23.5%,20.1%,16.6%,-15.6%,-25.6%
CC(=O)Nc1ccc(Cl)cc1,-20.4%,-7.15%,-18.1%,1.7%,9.45%,-1.9%
O=C(c1ccccc1)C1NC1c1ccccc1 (stereo unspecified),13.8%,39.4%,1.65%,-16.6%,19.8%,10.2%
Cc1ccc(N[N+](=O)[O-])nc1,-7.25%,8.55%,-1.15%,-10.2%,-3.15%,14%
CCOP12(OCC)NC(=O)OC1(C(F)(F)F)c1ccccc1O2 (stereo unspecified),-19.4%,3.9%,-38%,-7%,-26.4%,-36.4%
BrCC[N+]12CCCN1CCC2,-7.95%,-31.4%,3.25%,0.2%,-7.05%,-31.3%
NNC(N)=O,1.3%,23.1%,-38.9%,-18.3%,-13.2%,-14.8%
CCCCCCCCCCCCP(=O)(O)OCC(N)C(=O)O (stereo unspecified),-0.9%,-21.6%,1.5%,-7.1%,-12.8%,-17.9%
CC(C)COC(=O)Cc1ccccc1,23.2%,12.6%,13.7%,-30.1%,-0.55%,25.4%
O=C(CC(=O)C(F)(F)F)c1cccs1,-6.15%,-11.6%,1.1%,12.3%,11.9%,-13.1%
COC(=O)c1ccccc1N,13.5%,1.95%,-0.55%,-29.5%,-2.9%,-6.75%
S=P1(c2ccccc2)C=C(N2CCCC2)CC1 (stereo unspecified),20.4%,20.2%,16.6%,1.7%,11.7%,20.4%
[CH3][Hg][O]C(C)=O,99.5% (active),99.9% (active),99.7% (active),99.5% (active),99.7% (active),99.7% (active)
NC(=O)c1c[se]c(C2OC(CO)C(O)C2O)n1 (stereo unspecified),-13.1%,-8.75%,-9.75%,-3.25%,-14.8%,-9.95%
CC1=C(C)C(=O)OC(C(C)(O)C2(O)CCC3(O)C4CC(Cl)C5(O)C(O)C=CC(=O)C5(C)C4CCC32C)C1 (stereo unspecified),7.8%,-37.3%,-18.7%,-3.2%,-15.9%,-52.2%
CC(C)(Br)[N+](=O)[O-],9%,-3.55%,4.45%,10.2%,10.8%,1.8%
CCCCOP(O)(=S)OCCCC.[Tb],-19%,14.6%,-14.6%,29.1%,-14.8%,17.9%
Nc1ccc([As](=O)(O)O)cc1C(=O)O,-16.3%,-18.8%,-6.7%,-11%,7.2%,-2.3%

SMILES,growth inhibition [1],growth inhibition [2],growth inhibition [3],growth inhibition [4],growth inhibition [5],growth inhibition [6]
CCC1C2Cc3ccc(O)cc3C1(CC)CCN2C (stereo unspecified),10.6%,-35.2%,-42.5%,-1.65%,-77.2%,-13.2%
Cc1ccc(NC(=O)C(=O)C2C(=O)NC(=O)NC2=O)c(C)c1,13.9%,9.75%,5.75%,11.2%,15.9%,17.6%
C=C1CC2C3CC=C4CC(OC(C)=O)CCC4(C)C3CCC2(C)C1=O (stereo unspecified),31.7%,13.8%,6.15%,0.55%,15.8%,15.7%
Cc1ccccc1-n1c(C)nc2ccccc2c1=O,-29.3%,-30.7%,-1.35%,11.6%,1.5%,-20.7%
COc1ccc(CC(C)NO)cc1 (stereo unspecified),-16.2%,8.8%,-11.9%,11.7%,2.35%,-32.5%
O=C1NC(=S)NC(=O)C1=Cc1ccc2ccccc2n1,-7.9%,-0.6%,1.55%,8.4%,-6.35%,-16.4%
CC(C)c1cc2c(cc1O)C1(C)CCCC(C)(C)C1=CC2=O (stereo unspecified),-1.65%,-28.9%,-8.15%,-17%,-5.8%,-13.1%
NC(=O)c1cc([N+](=O)[O-])c(N(CCCl)CCCl)c([N+](=O)[O-])c1,13.8%,17.1%,5.05%,17.9%,-1.55%,17.8%
Cc1ccc(S(=O)(=O)OC2CC3c4ccccc4C2c2cccc[n+]23)cc1 (stereo unspecified),68%,7.5%,36.4%,-18.4%,8.8%,12.1%
NNC(=S)N/N=C(\C(=O)Nc1cccc(O)c1)C1C(=O)NC(=S)NC1=O,-6.65%,-10.6%,-13.7%,-0.05%,2.55%,-17.9%
C[C@]12CCc3nonc3C1CC[C@@H]1C2CC[C@@]2(C)C1CC[C@@H]2O (stereo partly specified),3.65%,-0.65%,-0.4%,-53.1%,-7.55%,-2.1%
COc1cc(C2c3cc4c(cc3[C@@H](OC)[C@H]3COC(=O)C23)OCO4)cc(OC)c1O (stereo partly specified),89.5% (active),90% (active),86.4% (active),85.1% (active),89.3% (active),88.7% (active)
CCCCCCCCCCCCCCCCCC(=O)[O][Pb]([CH3])([CH3])[CH3],0.8%,0.5%,18.8%,21.6%,2.8%,13.1%
C[C@]12CC[C@H](OC(=O)Cc3ccc(N(CCCl)CCCl)cc3)CC1CC[C@@H]1C2CC[C@]2(C)NC(=O)CCC12 (stereo partly specified),0.1%,-5.65%,15.9%,15.2%,3.65%,18.1%
CCCCCCNC(=O)CBr,34.6%,4.55%,14.6%,3.4%,16.8%,30%
[Cl][Pt][Cl].c1ccc([PH+](c2ccccc2)c2ccccc2)cc1.c1ccc([PH+](c2ccccc2)c2ccccc2)cc1,-1.7%,4.75%,-4.95%,-6.6%,-1.6%,-16.9%
CC(C)(C)c1cc2c(=O)o[s+]3oc(=O)c(c1)c23,10.2%,-8.75%,6.75%,1.35%,6.15%,14.8%
C[N+]1([O-])C2CCC1CC(O)C2 (stereo unspecified),4.1%,7.55%,1.45%,16.2%,-2.5%,17.4%
O=C1NCN(c2ccccc2)C12CCN(Cc1ccccc1)CC2,-4.6%,-23.7%,14.6%,12.3%,3.1%,5.5%
NC1=C(c2nc(-c3cc4ccccc4oc3=O)cs2)C(c2ccco2)c2c(c3ccccc3oc2=O)O1 (stereo unspecified),-3.15%,-9.9%,-21.4%,-38.8%,4.1%,-14.3%
